Measured values reported in PubChem BioAssay (NCI).
About 83,000 compounds went through this panel and 20% of them were active in at least one assay; those are over-represented in the sample as a whole.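 A percent growth of 40 corresponds to 60% growth inhibition; 0 means no net growth; -100 means all cells died. Active threshold: below 10.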 A number with no mark means an inactive call. Active and inactive are the calls of the source.

Test system: HL-60(TB) leukemia
Assay: NCI-60 one-dose screen, 48 h (100 = growth as untreated, 0 = no growth, -100 = all killed)
Conditions: 10 µM unless noted

**Q.** How did the growth turn out when `COc1ccccc1NC(=O)COc1ccc(/C=C2/Oc3cc4occc4c(OC)c3C2=O)cc1OC` was run?
**A.** 87.5%

**Q.** For `CC1(C)/C(=C\CO)C2CCC1C2` (stereo not given), which growth is on record?
**A.** 94.1%

**Q.** How did the growth turn out when `CC(C)CSc1nc(N)nc2c1ncn2C1OC(CO)C(O)C1O` (stereo not given) was run?
**A.** 113%

**Q.** How did the growth turn out when `COc1cc2cc(Oc3ccc(NC(=O)Nc4ccc(C(F)(F)F)cc4)cc3)c(C)nc2cc1OC` was run?
**A.** 75.3%

**Q.** How did the growth turn out when `C=CCOc1ccc(N=NC(C#N)C#N)cc1` was run?
**A.** 0.44% (active)

**Q.** For `COc1ccc(-n2c(C)cc(-c3ccccc3)c2C)cc1`, which growth is on record?
**A.** 23.2%

**Q.** Which growth does the source give for `COc1cc(-c2nc(SCCC(C)C)nc(Nc3ccccc3)c2C#N)cc(OC)c1OC` here?
**A.** 83.9%

**Q.** `O=c1ccc2nc(C(F)(F)F)nn(-c3ccccc3)c-2c1` was tested. Which growth did it give?
**A.** -36.6% (active)

**Q.** Which growth does the source give for `O=C(O)CSCC(=O)Nc1cc(C(F)(F)F)ccc1Cl` here?
**A.** 102%

**Q.** With `COc1ccc2nc3cc([N+](=O)[O-])ccc3c(NNc3ccccc3)c2c1` as the molecule, how does the growth read?
**A.** 121%

**Q.** For `CCc1c(C(=O)N[C@@H](C(=O)OCc2ccccc2)C(C)O)[nH]c2ccc(Cl)cc12` (stereo not given in full), which growth is on record?
**A.** 122%

**Q.** How did the growth turn out when `Cc1ccc(C(SCC(N)C(=O)O)(c2ccc(C)cc2)c2ccc(C)cc2)cc1` (stereo not given) was run?
**A.** -17% (active)

**Q.** Which growth does the source give for `CC(=O)N[C@@H](CNC(=O)c1cc(NC(=O)c2cc(NC(=O)c3cc(NC(=O)c4nccn4C)cn3C)cn2C)cn1C)CC(=O)Nc1cn(C)c(C(=O)Nc2cc(C(=O)Nc3cc(C(=O)Nc4cc(C(=O)NCCCN(C)CCCNC(=O)c5cccc(C(=O)O)c5)n(C)c4)n(C)c3)n(C)c2)n1` here?
**A.** 109%

**Q.** How did the growth turn out when `CN1C(=O)NC(Cc2c[nH]c3c(Cl)cccc23)C1=O` (stereo not given) was run?
**A.** 98.6%

**Q.** `COc1cc2cc(OC(C)=O)c3cc4c(cc3c2c(OC)c1OC)OCO4` was tested. Which growth did it give?
**A.** 96.6%

**Q.** Which growth does the source give for `CCOC(=O)/C(=C/CC/C(C)=C/CC/C(C)=C/CCc1ccoc1)CC(=O)N1CCCCC1` here?
**A.** -35.2% (active)

**Q.** Which growth does the source give for `CN(C)CCC(=O)C1CC1` here?
**A.** 93.9%

**Q.** For `ON=C(C1CCCCC1)C1CCCCC1`, which growth is on record?
**A.** 96.7%

**Q.** `CN1CCN(c2ccc3nc(-c4ccc5nc(-c6ccc(O)cc6)[nH]c5c4)[nH]c3c2)CC1` was tested. Which growth did it give?
**A.** 40.9%

**Q.** Which growth does the source give for `CO[C@H]1C[C@@H]2CC[C@@H](C)[C@@](O)(O2)C(=O)C(=O)N2CCCC[C@H]2C(=O)O[C@H]([C@H](C)C[C@@H]2CC[C@@H](OCCO)[C@H](OC)C2)CC(=O)[C@H](C)/C=C(\C)[C@@H](O)[C@H](OC)C(=O)[C@H](C)C[C@H](C)\C=C/C=C/C=C/1C` here?
**A.** 75.7%

**Q.** Which growth does the source give for `CCNCCNc1cc(-c2ccc(C(=O)OC)cc2)c(C#N)c2nc3ccccc3n12` here?
**A.** -57.2% (active)

**Q.** Which growth does the source give for `COc1ccc(C2=NN(C(=O)COc3ccc(Cl)cc3)C(O)(c3cc(F)c(Cl)cc3Cl)C2)cc1OC` (stereo not given) here?
**A.** -42.2% (active)

**Q.** How did the growth turn out when `Cn1c(NCCc2ccc(O)c(O)c2)nc2c1c(=O)n(Cc1ccc(Br)cc1)c(=O)n2C` was run?
**A.** 2.61% (active)

**Q.** How did the growth turn out when `Cc1ccccc1NC(=O)c1sc2nc(C)c(C(C)O)cc2c1N` (stereo not given) was run?
**A.** -14.8% (active)

**Q.** How did the growth turn out when `CCCCCCCCNC(C)C(O)c1ccc(SC(C)C)cc1` (stereo not given) was run?
**A.** -70.1% (active)

**Q.** Which growth does the source give for `N#Cc1ncc(-c2ccc(C(F)(F)F)cc2)c(NCc2cc(C(F)(F)F)cc(C(F)(F)F)c2)n1` here?
**A.** -0.911% (active)

**Q.** For `Cc1ccc(C(=O)N/N=C/c2cccc([N+](=O)[O-])c2)cn1`, which growth is on record?
**A.** 74%

**Q.** Which growth does the source give for `COc1ccc(C2C3=C(COC3=O)N(CCO)c3cc4c(cc32)OCCO4)cc1OC` (stereo not given) here?
**A.** 6.34% (active)

**Q.** How did the growth turn out when `CCCCCCCCCCN=C(N)N=C(N)N` was run?
**A.** 1.55% (active)

**Q.** For `CCCCN(Cc1ccc(C(=O)NO)cc1)C(=O)Nc1ccc(OCCCCCCCCCn2cc(CCCCC(=O)N[C@H](C(=O)N3C[C@H](O)C[C@H]3C(=O)NCc3ccc(-c4scnc4C)cc3)C(C)(C)C)nn2)cc1`, which growth is on record?
**A.** 21.6%

**Q.** How did the growth turn out when `O=C(Nc1ncccc1OCc1ccccc1)NC1CCCCCC1` was run?
**A.** 57.7%

**Q.** For `CC(=O)[C@@H]1CC[C@]2(CO)CC[C@]3(C)[C@H](CC[C@@H]4[C@@]5(C)CCCNC(C)(C)[C@@H]5CC[C@]43C)[C@@H]12`, which growth is on record?
**A.** 136%

**Q.** How did the growth turn out when `COc1cc(/C=C2\CCC/C(=C\c3cc(CN4CCCCC4)c(O)c(OC)c3)C2=O)cc(CN2CCCCC2)c1O` was run?
**A.** 92.7%

**Q.** `COc1cc(OCc2cccc(-c3ccc4c(c3)OCCO4)c2C)cc(OC)c1C=O` was tested. Which growth did it give?
**A.** 64%

**Q.** How did the growth turn out when `Cn1ncc(Cl)c1-c1cc(C(=O)N[C@H](CN)Cc2ccc(F)c(F)c2)oc1Cl` was run?
**A.** -35.6% (active)
